An excerpt weighted towards active compounds, which were near 8% of everything screened.
KB-3-1 tox = KB-3-1 parental cell cytotoxicity | Potency, µM (series often up to 46.1 µM), actives largely listed as cytotoxic | AID 1347075 | 400,000 compounds, 1.4% hits | KB-3-1 viability, CellTiter-Glo ATP luminescence, 72 h; further: on the % scale 0 is the no-effect control and ±100 the full control effect; nearly all actives have a fitted effect of over 60% in size
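Cytotoxicity in the drug-sensitive parental line KB-3-1 was scored as loss of CellTiter-Glo luminescence following 72 h incubation with compound. Values come from curve fitting of normalized concentration-response data.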
MCF10A rerep = induces DNA re-replication in MCF 10a normal breast cells | MCF 10A DNA re-replication, Hoechst nuclear intensity, 48 h | Potency, µM (doses to about 46.1 µM), without a hit: top-dose activity, positive = re-replication, most hits filed as activators | 350,000 compounds, 2.9% hits | AID 624296; further: % of control where 0% means no effect; nearly all actives have a fitted effect of over 50% in size
HT1080NT lethal = kills 2HG-producing HT-1080-NT fibrosarcoma cells | HT-1080-NT fibrosarcoma viability, CellTiter-Glo ATP luminescence, 48 h | Potency, µM (series often up to 46.1 µM), for inactives: at the highest dose activity, negative = less viability, hits mostly cytotoxic | 360,000 compounds, 1.6% hits | AID 686970;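 further: NT is the 2HG producing partner of a matched IDH1 knockdown line; 0% = DMSO-treated cells and -100% = media-only wells without cells; nearly all actives have a fitted effect of over 55% in size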
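Read-out is CellTiter-Glo luminescence after 10 minutes at room temperature, following 48 hours' compound treatment of HT-1080-NT cells (750 cells/well, RPMI, 5% FBS, 37 degrees C).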
HT1080 IDH1KD tx = HT-1080 IDH1 knockdown cell toxicity (counter line); HT-1080 IDH1 knockdown viability, ATP luminescence, 48 h; Potency, µM (series often up to 46.1 µM), for inactives: at the highest dose activity, negative = toxicity, usual class: cytotoxic; 360,000 compounds, 2% hits;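 further: 0% = DMSO wells and -100% = cell-free medium wells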
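In this qHTS, HT-1080 cells depleted of IDH1 are exposed for 48 h at 37 °C to compound titrations. Toxicity is scored from CellTiter-Glo luminescence, with DMSO as full viability and medium alone as none.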
SW480 rereplic = DNA re-replication induction in SW480 cells; Potency, µM (doses to about 46.1 µM), for the others: at the highest dose re-replication activation, hits mostly activators; AID 624297; SW480 DNA re-replication, Hoechst DNA content imaging, 48 h; 340,000 compounds, 1.8% hits; further: % of control where 0% means no effect; nearly all actives have a fitted effect of over 55% in size
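Hoechst fluorescence of nuclei (405 nm excitation, 500-530 nm emission) measured by plate-scanning imager after 48 hr compound exposure at 37 C; re-replication scored as increased number of nuclei with elevated intensity.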
KB-V1 cytotox = kills drug-selected multidrug resistant KB-V1 cells; Potency, µM (top dose mostly 46.1 µM), usual class: cytotoxic; 400,000 compounds, 3.4% hits; KB-V1 MDR cells viability, CellTiter-Glo, 72 h; further: on the % scale 0 is the no-effect control and ±100 the full control effect; nearly all actives have a fitted effect of over 60% in size
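KB-V1 MDR subline cells in DMEM (phenol-red free, 10% FBS) exposed to compounds in qHTS concentration series for 72 h at 37 degrees C. Viability read by CellTiter-Glo luminescence; concentration-effect curves fitted after normalization and correction.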
The depositor's hits bear a star; i = inactive; ? = inconclusive; / = no result shown; ! = not active in a repeat. The call rests on the fitted dose curve; in most records, active means well fitted curve in the direction sought with a large enough effect; inconclusive means small, poorly fitted or top-dose-only effect, or another doubt; inactive means no such curve, though single readings can be large; an effect the other way counts as inactive or inconclusive. Potency means the concentration at half of the fitted maximal effect.

SMILES	KB-3-1 tox	MCF10A rerep	HT1080NT lethal	HT1080 IDH1KD tx	SW480 rereplic	KB-V1 cytotox
CCCn1c(=N)c(C(=O)NC2CCCC2)cc2c(=O)n3cccc(C)c3nc21	i	2.9µM*	0%	-1%	6.5µM*	?
COc1cccc(-c2cc(NC=O)c3ncc(-c4ccc(C(C)=O)cc4)n3c2)c1	5.2µM*	/	18µM*	10µM*	/	18µM*
CCOc1ccccc1C=C1SC(=S)N(CC)C1=O	i	2%	12%	19%	-4%	i
CCc1cc2c(=O)c(-c3ccc4c(c3)OCCO4)coc2c(CN2CCCCC2C)c1O (stereo unspecified)	?	?	-15%	?	?	i
CN(C)c1ccc(/C=C/c2cc[n+]([O-])c3ccccc23)cc1	i	/	/	/	/	?
CCN(CC)CCCN(C(=O)c1ccccc1F)c1nc(-c2ccc(OC)cc2)cs1	i	?	18µM*	?	?	?
COc1ccc(/C=N\NC(=O)c2ccccc2Br)cc1COc1c(F)c(F)cc(F)c1F	/	4.6µM*	-17%	?	?	/
CCOC(=O)CCc1c(C)c2ccc3c(c2oc1=O)CN(CCCO)CO3	i	7.3µM*	0%	0%	?	i
COc1cccc(-c2nc(N3CCC(C)CC3)c3ccccc3n2)c1O	i	23%	?	?	0%	16µM*
COc1ccc(N(CC(=O)Nc2ccc3c(c2)OCO3)S(=O)(=O)c2ccccc2)cc1	i	-1%	12%	12%	-11%	i
COC(=O)[C@]12C(=O)NC[C@H](CN1c1ccc(C(F)(F)F)cc1)N2C	i	5%	-4%	3%	-6%	i
Cc1cc(/C=C2\SC(=S)N(C)C2=O)c(C)n1-c1cccc(O)c1	?	13µM*	-11%	-8%	17%	?
Brc1ccc(-c2ccc(/C=N/Nc3nc4ccccc4[nH]3)o2)cc1	i	12µM*	?	?	5.8µM*	i
COc1ccc(CCN(C)c2ccc(S(=O)(=O)N3CCCC3)cc2[N+](=O)[O-])cc1OC	?	?	-7%	-16%	26%	2.6µM*
CC(=O)COc1ccc2cc(-c3ccccc3)c(=O)oc2c1	i	2%	14%	5%	27%	i
CC1CCCCN1S(=O)(=O)c1ccc2c(c1)oc(=O)n2CC(=O)O (stereo unspecified)	i	-12%	9%	15%	-5%	i
Nc1c(S(=O)(=O)c2ccccc2)c2nc3ccccc3nc2n1Cc1ccco1	?	?	-27%	-17%	?	23µM*
CC(C)(C)OCC1CO1 (stereo unspecified)	i	-24%	27%	6%	?	?
COc1ccc(-c2cc3nc(C)cc(N4CCN(C(=O)c5ccoc5)CC4)n3n2)cc1	i	/	7%	0%	/	?
Cc1cccc(C)c1OC(=O)CSc1nnc(-c2ccccc2O)o1	i	18µM*	-5%	?	0%	i
Cc1occc1C(=O)N/N=C/c1ccc2c(c1)OCO2	15µM*	3%	9.2µM*	8.2µM*	2%	7.3µM*
Cc1[nH]n2c(=O)cc(-c3ccc([N+](=O)[O-])cc3)nc2c1-c1ccccc1	?	?	16µM*	16µM*	?	i
CCCN(CC(=O)Nc1ccccc1C)C(=O)c1nn(CC)c(=O)c2ccccc12	i	-3%	-2%	-3%	-3%	8.2µM*
COc1ccccc1C(=O)NCC(=O)OCC(=O)Nc1cccc(S(=O)(=O)N(C)C)c1	i	0%	2%	12%	-2%	i
N#C/C(=C(/O)c1ccc(F)cc1)c1nc2ccccc2s1	8.2µM*	?	-7%	-28%	-1%	?
SMILES	KB-3-1 tox	MCF10A rerep	HT1080NT lethal	HT1080 IDH1KD tx	SW480 rereplic	KB-V1 cytotox
O=C(NCCC(=O)N1CCN(c2ccccc2F)CC1)c1ccco1	i	-1%	-1%	-5%	18%	i
CCCCN1CC(c2nc3ccccc3n2CCCCOc2cccc(C)c2C)CC1=O (stereo unspecified)	i	/	/	/	/	18µM*
CCOC(=O)[C@@H]1[C@H]2COc3ccc(Br)cc3[C@H]2N2C(=O)N(c3cccc(F)c3)C(=O)[C@]12C	i	-2%	3%	9%	9%	i
Cc1onc(-c2ccccc2Cl)c1C(=O)Nc1nc2ccc(S(C)(=O)=O)cc2s1	i	-4%	15µM*	?	1%	i
CN(C)CCCN(C(=O)c1cccs1)c1nc(-c2ccccc2)cs1	i	?	?	?	?	9.2µM*
CCCN(CCC)C(=O)CCSCCC(=O)N(CCC)CCC	i	1%	3%	9%	-1%	18µM*
CC(=O)N=c1c(C#N)cc2c(=O)n3cccc(C)c3nc2n1CCCOC(C)C	i	?	?	19%	21µM*	i
O=C(CCC(F)(F)F)N1CCCC(CO)(CCc2ccccc2)C1 (stereo unspecified)	i	0.65µM*	0%	2%	?	i
COc1ccc(NC(=O)C23CC4CC(C2)CC(c2ccccc2)(C4)C3)c(OC)c1	i	?	0%	-3%	?	15µM*
O=C(Nc1ccc(Cl)c(S(=O)(=O)N2CCOCC2)c1)c1cc2ccccc2oc1=O	i	1%	4%	9%	-5%	i
CC(C)NC(=O)CSc1nnc(CNC(=O)OC(C)(C)C)n1C	i	1%	12%	16%	-11%	i
CCn1nnc(NC(=O)C(C)Oc2ccc(Cl)cc2Cl)n1 (stereo unspecified)	i	1%	-16%	-4%	-10%	18µM*
C(=C\c1ccccc1)/C=N/Nc1nc2ccccc2[nH]1	15µM*	4.6µM*	?	?	?	i
COc1cccc(-n2c(C)cc(/C=C3/C(=N)N4C(=NC3=O)SN=C4S(C)(=O)=O)c2C)c1	i	16µM*	-11%	?	5%	i
CCCCOCCCNS(=O)(=O)c1ccccc1	i	?	0%	-2%	0%	i
